For some assays here: Entries with a potency or affinity are not part of this list. Calls of active or inactive are those of the source.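 The calls were made as follows, unless noted: active = compound raising the membrane signal above positive-control mean plus 3 SD in both repeats, and a primary screen hit; inactive = the rest.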
Experiments:
[1] = test system: TRPC4 beta (transient receptor potential cation channel C4), mouse; test: TRPC4 cation channel opening, retest – cell-based, Fluo4 calcium, HEK293 TRPC4beta/mu-opioid, duplicates, 10 µM, confirmation (AID 2426;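 active = fluorescence ratio normalized to control raised more than 50% in primary screen plus both repeat runs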); conditions: Fluo4 calcium fluorescence, at 10 µM; active compounds read high
[2] = test system: transient receptor potential cation channel C4 beta (TRPC4), mouse; test: TRPC4 cation channel opening, second retest – cell-based, second round, Fluo4, HEK293 TRPC4beta/mu-opioid, 1 µM, confirmation (AID 2461;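 active = primary screen active and over 50% activation in each of two duplicate runs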); conditions: Fluo4 calcium fluorescence, at 1 µM; active compounds read high
[3] = test system: TRPC4 (transient receptor potential cation channel C4 beta), mouse; test: potentiation of DAMGO EC20 TRPC4 response – cell-based, second round, Fluo-4, HEK293 TRPC4beta/mu-opioid, 1 µM, confirmation (AID 2554;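 active = primary screen hit whose fluorescence ratio, in both repeats, exceeds the weak agonist control mean by 3 SD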); conditions: DAMGO EC20, Fluo-4 calcium flux, at 1 µM; active compounds read high
[4] = test system: TRPC4 beta (transient receptor potential cation channel C4), mouse; test: potentiation of DAMGO EC20 TRPC4 response – cell-based, Fluo-4, HEK293 TRPC4beta/mu-opioid, confirmation (AID 2555;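 active = primary screen hit whose calcium fluorescence ratio, in both repeats, exceeds the weak agonist control mean by 3 SD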); conditions: DAMGO EC20, Fluo-4 calcium flux, at 10 µM; active compounds read high
[5] = target: Short transient receptor potential channel 4 (Mus musculus) (UniProt Q9QUQ5); test: blockers of DAMGO-evoked TRPC4 calcium flux – cell-based, Fluo4, HEK293 TRPC4beta/mu-opioid, confirmation (AID 2636;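 active = calcium signal cut by more than 3 SD below the full-agonist control yet still positive, in both repeats and the earlier primary screen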); conditions: at 10 µM; active compounds read high
[6] = target: Short transient receptor potential channel 4 (Mus musculus) (UniProt Q9QUQ5); test: blockers of DAMGO-evoked TRPC4 calcium flux – cell-based, second round, Fluo4, HEK293 TRPC4beta/mu-opioid, 1 µM, confirmation (AID 2637;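 active = calcium signal ratio cut to more than 3 SD under the fully stimulated control mean yet still positive, in both repeats and the primary screen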); conditions: at 1 µM; active compounds read high
[7] = target: Short transient receptor potential channel 4 (Mus musculus) (UniProt Q9QUQ5); test: calcium entry via TRPC4 opening agents – cell-based, HEK293 TRPC4/mu-opioid, Fluo-4 calcium, dose response (AID 434937;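 active = primary screen activator hit with a dose response curve and TRPC4 channel activation at any tested dose; inactive = no activation, no dose response, or not a primary hit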)
[8] = target: Short transient receptor potential channel 4 (Mus musculus) (UniProt Q9QUQ5); test: potentiation of DAMGO-evoked TRPC4 calcium signal – cell-based, HEK293 TRPC4/mu-opioid, Fluo-4 calcium, EC20 DAMGO, dose response (AID 434941;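 active = earlier screen potentiator hit that boosts the TRPC4 ion channel at some dose, with a dose response; inactive = no potentiation, no dose response, or not a prior hit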;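 also: calcium entry triggered by an EC20 dose of DAMGO at the co-expressed mu-opioid receptor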)
[9] = target: Short transient receptor potential channel 4 (Mus musculus) (UniProt Q9QUQ5); test: block of DAMGO-driven TRPC4 calcium entry – cell-based, HEK293 TRPC4/mu-opioid, Fluo-4 calcium, dose response (AID 434942;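 active = primary screen inhibitor hit that blocks the TRPC4 channel at some tested dose, yielding a dose curve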)
[10] = target: Short transient receptor potential channel 6 (Mus musculus) (UniProt Q61143); test: TRPC6 blockade by TRPC4 inhibitor hits – cell-based, HEK293, membrane potential dye, duplicate, selectivity assay for TRPC4 inhibitor project, confirmation (AID 434948;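 active = active in primary screen and both duplicates, each dropping signal beyond three positive-control SD with fluorescence still positive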); conditions: HEK293 TRPC6, membrane potential dye fluorescence, at 10 µM, stimulated with maximal-effect acetylcholine; active compounds read high
[11] = target: Short transient receptor potential channel 6 (Mus musculus) (UniProt Q61143); test: TRPC6 opening by TRPC4 activator hits – cell-based, HEK293, membrane potential dye, duplicate, selectivity assay for TRPC4 activator project, confirmation (AID 434950;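 active = membrane potential signal rise above negative control mean plus 3 SD in both duplicates, also active in the earlier TRPC4 screen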); conditions: HEK293 TRPC6, membrane potential fluorescence, at 10 µM; activation: active compounds read high; outcome: activation
[12] = target: Short transient receptor potential channel 6 (Mus musculus) (UniProt Q61143); test: positive modulators of mouse TRPC6 channel – HEK293 cells, membrane potential dye, duplicate, selectivity assay for TRPC4 potentiator project, confirmation (AID 434952); conditions: HEK293 TRPC6, membrane potential dye fluorescence, at 10 µM, maximal acetylcholine added after compound; active compounds read high
[13] = target: Short transient receptor potential channel 4 (Mus musculus) (UniProt Q9QUQ5); test: calcium flux activators in TRPC4/5HT1a cells, counter-screen for TRPC4 activator project, cell-based, second counter screen, HEK293 TRPC4/5HT1a, Fluo-4 (AID 434977;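 active = calcium signal rise above buffer-control mean plus 5 SD in both duplicates, and also a hit in the primary screen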); conditions: Fluo-4 calcium flux, at 10 µM; active compounds read high
[14] = serotonin-gated TRPC4 signal block – cell-based, second counter screen, HEK293 TRPC4/5HT1a, Fluo-4, counter-screen for TRPC4 inhibitor project, confirmation (AID 434978;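 active = primary screen active whose calcium signal fell more than 3 SD beyond the full-serotonin control mean in both duplicate plates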;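 also: serotonin given first at submaximal then at maximal dose after compound preincubation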); conditions: Fluo-4 calcium flux, at 10 µM, serotonin added to trigger calcium flux; active compounds read high
[15] = test system: TRPC4 (mouse), co-expressed with 5HT1a in HEK293; test: enhancement of serotonin-evoked TRPC4 response – cell-based, second counter screen, HEK293 TRPC4/5HT1a, Fluo-4, counter-screen for TRPC4 potentiator project, confirmation (AID 434979;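 active = signal rise over 3 SD above mean of control wells given weak agonist, in both repeats and first screen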); conditions: Fluo-4 calcium flux, at 10 µM, serotonin added at its EC20 dose; active compounds read high
[16] = nonspecific calcium rise without TRPC4 – cell-based, HEK293 mu-opioid receptor line, counter-screen for TRPC4 activator project, confirmation (AID 449723;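 active = hit in primary screen, with calcium signal over 5 SD above buffer well mean in both duplicates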;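 also: counter screen cells carry the mu-opioid receptor alone and lack TRPC4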); conditions: HEK293 mu-opioid cells, Fluo-4 calcium fluorescence, at 10 µM; active compounds read high
[17] = nonspecific potentiation of DAMGO calcium response – cell-based, HEK293 mu-opioid receptor line, counter-screen for TRPC4 allosteric potentiator project, confirmation (AID 449724;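 active = calcium signal rise more than 3 SD above the low-dose agonist control mean, in both duplicate plates and the primary screen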); conditions: HEK293 mu-opioid receptor cells, Fluo-4 calcium flux, at 10 µM, compound added before EC20 DAMGO stimulus; active compounds read high
[18] = nonspecific flux increase, KCNQ1-free cells – parental CHO cells, counter-screen for KCNQ1 potentiator project (AID 493006;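 active = duplicate-averaged activation above buffer control mean plus 5 SD of those controls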;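 also: fluorescence ratio of max minus min over baseline after K+ and Tl+ depolarization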); conditions: parental CHO-K1 cells, FluxOR thallium flux, at 10 µM; active compounds read high
[19] = target: Potassium voltage-gated channel subfamily KQT member 1 (Homo sapiens) (UniProt P51787); test: enhancement of KCNQ1 channel thallium flux – FluxOR thallium flux, CHO cells, duplicates, confirmation (AID 493007;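 active = potentiation averaged over duplicate wells exceeding buffer-only control mean by more than 3 SD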;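 also: 0% = buffer-only wells and 100% = R-L3 activator control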); conditions: KCNQ1 cell line, FluxOR thallium flux fluorescence, at 10 µM; active compounds read high, % of reference activator effect, buffer zero
[20] = target: Potassium voltage-gated channel subfamily KQT member 2 (Rattus norvegicus) (UniProt O88943); test: KCNQ2 thallium flux enhancement – KCNQ2-CHO-K1 cells, selectivity assay for KCNQ1 potentiator project (AID 493009;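 active = mean duplicate potentiation above the buffer control mean plus 5 SD of buffer wells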;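 also: assay conditions were tuned for KCNQ1 rather than KCNQ2 modulators; signal is max minus min fluorescence divided by baseline after thallium stimulus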); conditions: FluxOR thallium flux fluorescence, at 10 µM; active compounds read high, scaled: buffer 0, activator control 100
Chain of Potassium voltage-gated channel subfamily KQT member 2 (Rattus norvegicus) (O88943 whole entry, looked up): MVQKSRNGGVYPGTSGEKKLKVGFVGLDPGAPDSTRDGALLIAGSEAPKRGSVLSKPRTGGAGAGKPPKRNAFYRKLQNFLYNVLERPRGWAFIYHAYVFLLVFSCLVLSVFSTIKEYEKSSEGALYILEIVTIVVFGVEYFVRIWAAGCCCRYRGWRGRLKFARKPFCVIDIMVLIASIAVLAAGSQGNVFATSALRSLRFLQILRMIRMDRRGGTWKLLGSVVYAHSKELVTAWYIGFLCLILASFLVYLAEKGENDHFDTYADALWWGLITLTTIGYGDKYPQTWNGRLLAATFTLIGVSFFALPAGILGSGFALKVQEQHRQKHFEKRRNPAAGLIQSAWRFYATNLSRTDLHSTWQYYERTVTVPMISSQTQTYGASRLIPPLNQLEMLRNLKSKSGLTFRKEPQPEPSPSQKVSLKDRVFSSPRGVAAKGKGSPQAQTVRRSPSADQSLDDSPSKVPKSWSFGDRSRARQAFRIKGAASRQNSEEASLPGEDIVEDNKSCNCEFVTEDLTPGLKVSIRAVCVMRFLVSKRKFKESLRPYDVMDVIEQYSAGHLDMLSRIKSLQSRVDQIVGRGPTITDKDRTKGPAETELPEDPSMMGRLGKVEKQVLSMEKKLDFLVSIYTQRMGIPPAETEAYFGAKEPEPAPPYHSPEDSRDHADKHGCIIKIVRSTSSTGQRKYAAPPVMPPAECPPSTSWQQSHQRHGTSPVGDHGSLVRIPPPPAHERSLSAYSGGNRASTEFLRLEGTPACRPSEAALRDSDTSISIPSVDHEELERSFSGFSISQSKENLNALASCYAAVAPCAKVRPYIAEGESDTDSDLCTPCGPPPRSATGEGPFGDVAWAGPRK

Chain of Short transient receptor potential channel 6 (Mus musculus) (Q61143 whole entry, looked up): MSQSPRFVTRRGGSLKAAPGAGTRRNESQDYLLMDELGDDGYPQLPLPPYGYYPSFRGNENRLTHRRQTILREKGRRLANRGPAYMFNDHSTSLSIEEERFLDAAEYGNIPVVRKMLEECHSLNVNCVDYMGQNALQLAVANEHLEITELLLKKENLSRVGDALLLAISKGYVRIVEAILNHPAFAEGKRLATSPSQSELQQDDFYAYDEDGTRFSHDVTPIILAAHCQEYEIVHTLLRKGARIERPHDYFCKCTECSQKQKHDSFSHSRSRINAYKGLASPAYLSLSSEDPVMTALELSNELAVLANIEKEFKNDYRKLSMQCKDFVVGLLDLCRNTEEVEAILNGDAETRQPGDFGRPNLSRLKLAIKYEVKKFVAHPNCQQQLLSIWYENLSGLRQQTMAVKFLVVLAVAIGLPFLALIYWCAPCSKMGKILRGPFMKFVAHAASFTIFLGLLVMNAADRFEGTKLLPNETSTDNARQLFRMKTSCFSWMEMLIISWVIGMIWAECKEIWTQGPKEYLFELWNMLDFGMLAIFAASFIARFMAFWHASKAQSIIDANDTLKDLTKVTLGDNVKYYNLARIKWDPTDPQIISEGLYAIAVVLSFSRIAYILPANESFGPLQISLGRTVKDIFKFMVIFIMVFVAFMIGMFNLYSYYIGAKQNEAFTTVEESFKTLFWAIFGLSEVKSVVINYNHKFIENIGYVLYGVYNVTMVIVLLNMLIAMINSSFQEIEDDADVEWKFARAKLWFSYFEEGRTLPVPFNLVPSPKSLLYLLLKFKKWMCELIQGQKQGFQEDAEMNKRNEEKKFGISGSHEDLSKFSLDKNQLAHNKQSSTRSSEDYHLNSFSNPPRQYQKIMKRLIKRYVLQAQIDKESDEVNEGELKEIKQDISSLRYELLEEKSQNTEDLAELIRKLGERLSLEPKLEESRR
Chain of Short transient receptor potential channel 4 (Mus musculus) (Q9QUQ5 whole entry, looked up): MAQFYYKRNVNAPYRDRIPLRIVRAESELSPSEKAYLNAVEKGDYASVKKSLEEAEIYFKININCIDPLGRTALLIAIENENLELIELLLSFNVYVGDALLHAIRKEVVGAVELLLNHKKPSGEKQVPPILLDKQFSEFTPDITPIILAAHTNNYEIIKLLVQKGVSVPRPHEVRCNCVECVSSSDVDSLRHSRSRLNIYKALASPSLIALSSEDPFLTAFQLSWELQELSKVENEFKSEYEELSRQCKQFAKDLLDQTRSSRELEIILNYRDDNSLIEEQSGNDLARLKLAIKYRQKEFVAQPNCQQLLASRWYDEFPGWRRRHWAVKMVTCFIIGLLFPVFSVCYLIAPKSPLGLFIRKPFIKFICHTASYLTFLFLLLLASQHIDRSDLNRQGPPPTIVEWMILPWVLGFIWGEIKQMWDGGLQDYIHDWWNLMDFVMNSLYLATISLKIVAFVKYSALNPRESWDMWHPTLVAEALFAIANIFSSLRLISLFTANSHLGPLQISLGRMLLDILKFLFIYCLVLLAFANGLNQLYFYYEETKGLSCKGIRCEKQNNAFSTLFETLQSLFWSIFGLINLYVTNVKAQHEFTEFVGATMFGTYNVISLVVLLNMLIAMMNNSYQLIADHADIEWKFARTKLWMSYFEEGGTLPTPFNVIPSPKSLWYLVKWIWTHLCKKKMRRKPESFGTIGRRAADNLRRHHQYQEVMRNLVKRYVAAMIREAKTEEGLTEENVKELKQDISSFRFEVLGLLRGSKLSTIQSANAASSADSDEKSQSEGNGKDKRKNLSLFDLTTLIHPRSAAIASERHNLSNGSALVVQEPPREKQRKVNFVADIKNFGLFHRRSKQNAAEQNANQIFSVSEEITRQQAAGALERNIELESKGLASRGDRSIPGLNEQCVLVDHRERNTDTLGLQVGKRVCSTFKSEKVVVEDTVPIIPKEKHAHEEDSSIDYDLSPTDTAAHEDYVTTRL
Chain of Potassium voltage-gated channel subfamily KQT member 1 (Homo sapiens) (P51787 whole entry, looked up): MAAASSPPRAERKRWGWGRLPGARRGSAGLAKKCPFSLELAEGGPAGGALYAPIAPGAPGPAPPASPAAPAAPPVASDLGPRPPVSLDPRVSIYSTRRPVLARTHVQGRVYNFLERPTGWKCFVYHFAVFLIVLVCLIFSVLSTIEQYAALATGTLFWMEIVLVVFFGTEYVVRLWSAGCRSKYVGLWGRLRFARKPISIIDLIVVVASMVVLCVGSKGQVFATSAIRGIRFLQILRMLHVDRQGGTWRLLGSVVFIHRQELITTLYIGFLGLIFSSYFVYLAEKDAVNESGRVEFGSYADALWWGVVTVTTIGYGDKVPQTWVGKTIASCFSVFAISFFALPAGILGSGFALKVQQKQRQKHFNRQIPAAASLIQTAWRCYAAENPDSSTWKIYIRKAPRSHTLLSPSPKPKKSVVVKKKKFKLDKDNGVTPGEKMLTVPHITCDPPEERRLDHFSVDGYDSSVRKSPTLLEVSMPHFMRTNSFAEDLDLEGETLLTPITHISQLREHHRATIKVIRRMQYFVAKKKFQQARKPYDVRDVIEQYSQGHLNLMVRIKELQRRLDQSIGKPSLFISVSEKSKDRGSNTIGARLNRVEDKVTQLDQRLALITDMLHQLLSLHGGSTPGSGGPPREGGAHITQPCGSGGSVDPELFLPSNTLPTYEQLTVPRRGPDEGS

COc1cccc(N(C(=O)c2snc(C(N)=O)c2N)C(C(=O)NCC2CCCO2)c2ccc3ncccc3c2)c1 (stereo not drawn)
inactive: outcome [1] | outcome [2] | outcome [3] | outcome [4] | outcome [6] | outcome [7] | outcome [8] | outcome [9] | outcome [10] | outcome [11] | outcome [12] | outcome [13] | outcome [14] | outcome [15] | outcome [16] | outcome [17]
active: inhibition [5] 76%

Cc1nn(-c2cc(C(F)(F)F)ccc2Cl)c2nc(C(Cl)(Cl)Cl)[nH]c(=O)c12
inactive: outcome [1] | outcome [2] | outcome [3] | outcome [4] | outcome [5] | outcome [6] | outcome [7] | outcome [8] | outcome [9] | outcome [10] | outcome [11] | outcome [12] | outcome [13] | outcome [14] | outcome [15] | outcome [16] | outcome [17]
active: activation [18] 191% | potentiation [19] 52.5% | potentiation [20] 218%

Cc1ccc(C(=O)O)cc1N=Cc1cc(Br)cc(Br)c1O
inactive: outcome [1] | outcome [2] | outcome [3] | outcome [4] | outcome [5] | outcome [6] | outcome [7] | outcome [8] | outcome [9] | outcome [10] | outcome [11] | outcome [12] | outcome [13] | outcome [14] | outcome [15] | outcome [16] | outcome [17]
active: activation [18] 222% | potentiation [19] 164% | potentiation [20] 192%

CC1CCCCC1NS(=O)(=O)c1ccc(S(=O)(=O)N2CCCC2)cc1 (stereo not drawn)
inactive: outcome [1] | outcome [2] | outcome [3] | outcome [5] | outcome [6] | outcome [7] | outcome [8] | outcome [9] | outcome [10] | outcome [11] | outcome [12] | outcome [13] | outcome [14] | outcome [16] | outcome [17]
active: potentiation [4] 32% | potentiation [15] 11.2%

O=C(Nc1ccnn1C1CCN(Cc2cc3ccccc3[nH]2)CC1)C1CCOC1 (stereo not drawn)
inactive: outcome [1] | outcome [2] | outcome [3] | outcome [4] | outcome [5] | outcome [6] | outcome [7] | outcome [8] | outcome [9] | outcome [10] | outcome [11] | outcome [12] | outcome [13] | outcome [14] | outcome [15] | outcome [16] | outcome [17]
active: activation [18] 163% | potentiation [19] 53.5% | potentiation [20] 180%

CC(=O)Nc1ccc(CN2CCCC(CO)(Cc3ccccc3C)C2)cc1 (stereo not drawn)
inactive: outcome [1] | outcome [2] | outcome [3] | outcome [4] | outcome [5] | outcome [6] | outcome [7] | outcome [8] | outcome [9] | outcome [10] | outcome [11] | outcome [12] | outcome [13] | outcome [14] | outcome [15] | outcome [16] | outcome [17]

CCOc1ccc(CN(C)CC(=O)NNC(=O)c2ccc(Cl)cc2)cc1OC
active: potentiation [3] 41% | potentiation [4] 22% | potentiation [15] 11%
inactive: outcome [1] | outcome [2] | outcome [5] | outcome [6] | outcome [7] | outcome [8] | outcome [9] | outcome [10] | outcome [11] | outcome [12] | outcome [13] | outcome [14] | outcome [16] | outcome [17]

— PubChem BioAssay
